Measurements from PubChem BioAssay AID588726 (The Scripps Research Institute Molecular Screening Center, 2011).
The whole screen tested about 360,000 compounds, of which about 8,200 (2.3%) were called active. Many of the other results were omitted from the sample, so actives are more common in it than they were. Values without a mark were called inactive. Cut-off read from the data, not from the text of the source: active = inhibition above about 27%; inactive = the rest.

Each compound was assayed against Fructose-bisphosphate aldolase (Mycobacterium tuberculosis (strain ATCC 25618 / H37Rv)) (UniProt P9WQA3) (assay: M. tuberculosis aldolase activity blockers – biochemical, fluorescence, strain H37Rv, primary screen (AID 588726;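 note: 0% = vehicle and 100% = reference inhibitor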)). Details: purified M. tuberculosis FBA, fluorescence read-out, at 1 µM, active compounds read high.
Chain of Fructose-bisphosphate aldolase (Mycobacterium tuberculosis (strain ATCC 25618 / H37Rv)) (P9WQA3 whole entry, looked up): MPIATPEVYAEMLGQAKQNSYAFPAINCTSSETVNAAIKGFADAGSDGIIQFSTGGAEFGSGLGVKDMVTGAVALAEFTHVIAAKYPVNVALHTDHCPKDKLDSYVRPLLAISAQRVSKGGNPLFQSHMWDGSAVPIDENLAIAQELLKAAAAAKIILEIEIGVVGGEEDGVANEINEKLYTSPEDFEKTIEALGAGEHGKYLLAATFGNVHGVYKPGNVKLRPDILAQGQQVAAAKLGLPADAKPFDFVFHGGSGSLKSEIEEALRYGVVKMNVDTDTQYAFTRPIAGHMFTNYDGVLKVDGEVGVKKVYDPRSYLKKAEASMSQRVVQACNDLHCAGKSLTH
For `COc1ccc2c(C)c(CCC(=O)NC3CC3)c(=O)oc2c1C`, the inhibition was 162% (active).
In the case of `COC(=O)c1c(C)c(C)nc(N)c1C#N`, the inhibition is reported as 82.5% (active).
`CCOC(=O)c1c(C)[nH]c(C(=O)NCCN2CCOCC2)c1C` showed an inhibition of 1.62%.
`CCOc1ccc(CCNC(=O)COC(=O)C2CCN(c3ccc(C(F)(F)F)cn3)CC2)cc1OCC` was tested, and the inhibition was 2.79%.
In the case of `Cc1cc(C)cc(NC(=O)Cn2cnc3c(nnn3Cc3ccc(F)cc3)c2=O)c1`, the inhibition is reported as 1.33%.
Compound `O=C1N[C@@H](Cc2ccccc2)C(=O)N2[C@@H]3N(S(=O)(=O)c4ccc(F)cc4)c4ccccc4[C@]3(Br)C[C@@H]12` has an inhibition of -1.67%.
For `Cc1ccc2nc(-c3ccc(Br)cc3)cn2c1`, the inhibition was 4.66%.
`CCCNC(=S)NC1CC2CCCC(C1)N2CC(C)C` (centres undefined) was tested, and the inhibition was 0.49%.
Compound `CCOC(=O)C1CCN(Cc2c(C(=O)N3CCOCC3)nc3c(C)cccn23)CC1` has an inhibition of 8.49%.
Compound `O=C(NCc1ccco1)c1ccc([N+](=O)[O-])cc1Cl` has an inhibition of 3.22%.
Compound `C[n+]1ccc(C(=O)NCc2ccccc2)cc1` has an inhibition of 3.53%.
In the case of `CC12CCC(C(=O)N3CCN(c4ncccn4)CC3)(c3nc4ccccc4nc31)C2(C)C` (centres undefined), the inhibition is reported as 30% (active).
With `CCOC(=O)COc1cc(OCC(=O)OCC)c2c(=O)cc(-c3ccccc3)oc2c1` the inhibition was 39.2% (active).
`CN1C(=O)c2ccc(NC(=O)c3c(F)c(F)c(F)c(F)c3F)cc2C1=O` was tested, and the inhibition was 37.5% (active).
Compound `CCCc1cc(=S)n2c([nH]c3ccccc32)c1C#N` has an inhibition of 14.3%.
In the case of `CSc1nnc(-c2ccc(C(F)(F)F)cn2)o1`, the inhibition is reported as 7.82%.
For `C=CCSc1nc(N)cc(=O)[nH]1`, the inhibition was 3.86%.
For `CCc1ccc(-c2cc(C(=O)NCc3ccco3)c3ccccc3n2)s1`, the inhibition was 54.1% (active).
`O=C(O)CSc1ccc(S(=O)(=O)N2CCCC2)cn1` showed an inhibition of -0.83%.
Work on `Cc1cc(=O)n2nc(N3CCCC3C(=O)NCCCN3CC(C)CC(C)C3)sc2n1` (centres undefined) yielded an inhibition of 3.34%.
For `CCn1c(=N)c(S(=O)(=O)c2ccc(F)cc2)cc2c(=O)n3ccccc3nc21`, the inhibition was 20.8%.
For `CN(C)S(=O)(=O)c1ccc(NC(=O)N2CCOCC2)cc1`, the inhibition was 3.98%.
Work on `CCOC(=O)Cc1csc(SCc2cc(=O)oc3cc(O)ccc23)n1` yielded an inhibition of 2.87%.
`C=CCn1c(N)c(C(=O)OCC(C)C)c2nc3ccccc3nc21` was tested, and the inhibition was 88.6% (active).
For `COc1ccc(CCNC(=O)Nc2ccc3c(c2)c(=O)n(C)n3C)cc1OC`, the inhibition was 156% (active).
`COc1ccc(-c2csc3ncnc(Oc4ccc5c(C)cc(=O)oc5c4)c23)cc1` gave an inhibition of 2.35%.
`Nc1ccccc1-c1nc2ccncc2[nH]1` was tested, and the inhibition was 83.7% (active).
Compound `Nc1ccc2c(c1)C(O)c1ccc(Cl)cc1-2` (centres undefined) has an inhibition of 0.95%.
In the case of `CCN(CCn1cccn1)C(=O)CC1C(=O)NCCN1Cc1cccc(OC)c1OC` (centres undefined), the inhibition is reported as 0.01%.
`O=C(NC1CCCC1)C(c1c(F)cccc1Cl)N(C(=O)c1csnn1)C1CC1` (centres undefined) was tested, and the inhibition was -1.18%.
For `CC1(C)O[C@@H]2[C@H](O1)[C@@H](CO)O[C@H]2n1c(N2CCCCC2)nc2c(N)ncnc21`, the inhibition was 0.56%.
`CCN(CC(=O)Nc1c(F)cccc1F)C(=O)c1ccc(-c2ccc(C(C)=O)cc2)o1` was tested, and the inhibition was 142% (active).
`Cc1cc(C)c(NC(=S)N2CCCC2C(=O)O)c(C)c1` (centres undefined) showed an inhibition of 0.88%.
Compound `COCCCNC(=O)c1ccc(-c2c(C)noc2C)c2ccoc12` has an inhibition of 1.17%.
Work on `CC1=C(C(=O)N(C(C)C)C(C)C)CC(CC(=O)NCCCCc2ccccc2)C(=O)N1CCC1=CCCCC1` (centres undefined) yielded an inhibition of -1.08%.
`CSCCC(NS(=O)(=O)c1ccc(C)cc1)C(=O)N1CCCC1` (centres undefined) showed an inhibition of -1.91%.
In the case of `COc1ccc(C2C3=C(CCCC3=O)N(CC(=O)O)C3=C2C(=O)CCC3)cc1`, the inhibition is reported as 47.7% (active).
For `Cc1cc(OC(C)C(=O)NC2CC(C)(C)NC(C)(C)C2)c2c(C)cc(=O)oc2c1` (centres undefined), the inhibition was 154% (active).
In the case of `COc1cc(C2C(C#N)=C(C)NC3=C2C(=O)CC(C)(C)C3)ccc1O` (centres undefined), the inhibition is reported as 0.13%.
With `COc1ccc(C(C)=O)cc1CSc1nc2nc(C)cc(C)n2n1` the inhibition was -0.02%.
With `CCCCC(=O)NNC(=S)NC(=O)C(c1ccccc1)c1ccccc1` the inhibition was 6.76%.
`CC(C)(C)N1CC(c2nc3ccccc3n2Cc2ccc(F)cc2)CC1=O` (centres undefined) showed an inhibition of -9.37%.
`COc1ccc(CNC(=O)c2c[nH]c3c(OC)cc(OC)cc3c2=O)cc1` was tested, and the inhibition was 34.8% (active).
With `Cc1sc2ncnc(SCC(=O)Nc3ccc(CN4CCCC4)cc3)c2c1C` the inhibition was -0.95%.
Compound `COc1cc(C(=O)OC2CCOC2=O)c([N+](=O)[O-])cc1OC` (centres undefined) has an inhibition of 1.88%.
For `COC(=O)c1onc(-c2c(OC)cc(OC)cc2OC)c1C(=O)OC`, the inhibition was -3.51%.
With `CC1CCCCC1NC(=O)c1cn(C)c2ccc(S(=O)(=O)N3CCOCC3)cc2c1=O` (centres undefined) the inhibition was -7.99%.
With `CC(=O)N1CCN(S(=O)(=O)c2c(F)cc(F)c(Cl)c2F)CC1` the inhibition was -0.88%.
For `COc1ccc2sc(-c3ccccc3OC)c(-c3ccc(OCCN4CCCC4)cc3)c2c1`, the inhibition was 0.37%.
`COc1ccc([C@H]2N[C@]3(CCCN(Cc4ccco4)C3=O)[C@H]3C(=O)N(C)C(=O)[C@@H]23)cc1` gave an inhibition of -1.27%.
With `Cc1ccc(Cn2c(C)nc3c(c2=O)c2nc4ccccc4nc2n3Cc2ccco2)cc1` the inhibition was 47.6% (active).
`O=P(O)(CP(=O)(c1ccccc1)c1ccccc1)c1ccccc1O` gave an inhibition of -1.86%.
With `Cc1ccc(C(C(=O)NC2CCCCC2)N(C(=O)c2csnn2)C2CC2)o1` (centres undefined) the inhibition was 1.93%.
`Cc1nc2ccccc2n1CC(O)c1ccccc1` (centres undefined) was tested, and the inhibition was -0.66%.
In the case of `COc1ccc(-c2c(-c3cc(OC)cc(OC)c3)n(C)c3ccc(-c4ccn[nH]4)cc23)cc1`, the inhibition is reported as 41.1% (active).
With `COc1ccccc1CNC(=O)C1CCN(C(=O)[C@@H]2Cc3ccccc3CN2)CC1` the inhibition was -1.63%.
For `O=C(O)CCCn1c(=O)c2cccn2c2ccc(F)cc21`, the inhibition was 6.9%.
`COc1ccc(C2CC(c3cccs3)=NN2c2nc(C)c(C(C)=O)s2)cc1OC` (centres undefined) gave an inhibition of 16.3%.
Work on `COC(=O)C1=C(C)N(C)C(=S)NC1c1cc(OC)ccc1OC` (centres undefined) yielded an inhibition of 2.6%.
Work on `Cc1nccn1-c1ccc(NC(=O)[C@H]2O[C@@H](n3cnc4c(N)ncnc43)[C@H](O)[C@@H]2O)cc1` yielded an inhibition of 0.84%.
Work on `CC1CN(c2cc(=O)n(Cc3ccc(F)cc3)c(=O)[nH]2)CC(C)O1` (centres undefined) yielded an inhibition of -1.34%.
`COc1cc(Cl)c(C)cc1NC(=O)COC(=O)c1cc(SC)ccc1Cl` showed an inhibition of 7.33%.
`O=C(COC(=O)CNS(=O)(=O)c1ccc(F)c(F)c1F)NC1CCCC1` gave an inhibition of -3.58%.
With `CCCn1nc(NS(=O)(=O)c2ccccc2)c2cc3cc(C)ccc3nc21` the inhibition was -1.36%.
Compound `N#CCC(=O)NC1CCC(CC2CCC(NC(=O)CC#N)CC2)CC1` (centres undefined) has an inhibition of 3.18%.
Work on `COc1ccc(S(=O)(=O)N2CCN(c3cnccn3)CC2)cc1` yielded an inhibition of 2.14%.
`Cc1cc(NC(=O)/C=C/C(=O)N(CC(=O)NC2CCCC2)c2ccc(F)cc2)no1` was tested, and the inhibition was -1.71%.
In the case of `CC(C)(C)C(=O)CSc1ccc(S(=O)(=O)N2CCCC2)cn1`, the inhibition is reported as 1.92%.
`CCOC(=O)c1[nH]c2ccc(OC)cc2c1NC(=O)N1CCOCC1` was tested, and the inhibition was 28.4% (active).
For `COC(=O)C1(CCSC)NC(c2ccc(OC)cc2OC)C2C(=O)N(c3cccc(C(C)=O)c3)C(=O)C21` (centres undefined), the inhibition was 1.37%.
`Cc1csc(NC(=O)C2CCN(S(=O)(=O)c3ccccc3)CC2)n1` gave an inhibition of -1.66%.
`Cc1c(C(=O)CN2CCOCC2)[nH]c2ccccc12` was tested, and the inhibition was -0.51%.
`CCCCSc1nnc(-c2ccc(C)cc2)o1` showed an inhibition of 3.13%.
Compound `Cc1ccc(S(=O)(=O)N2CC(=O)Nc3ccccc32)cc1C` has an inhibition of -0.25%.
For `CC(C)c1ccc(N(C(=O)c2ccco2)C(C(=O)NC2CCCC2)c2cccnc2)cc1` (centres undefined), the inhibition was -3.97%.
In the case of `O=C1NC(=O)C(c2ccc(Cl)cc2)N1` (centres undefined), the inhibition is reported as 3.68%.
For `O=C(Cc1ccc(F)cc1)NC1CCCC1`, the inhibition was -0.93%.
For `COc1ccc(NC(=O)C2(C)Cc3c(-c4cccc(NC(C)=O)c4)ccnc3O2)cc1` (centres undefined), the inhibition was 5.4%.
`CCCCNC(=O)N1CCCC(N(C)CCc2ccc(OC)c(OC)c2)C1` (centres undefined) gave an inhibition of 3%.
In the case of `CCOCCCNC(=O)C(NC(=O)CNC(=O)c1ccccc1)c1ccc(C)cc1` (centres undefined), the inhibition is reported as -3.14%.
For `C1=C(N2CCOCC2)/C(=C/c2nc3ccccc3[nH]2)CC1`, the inhibition was 14.8%.
With `N#Cc1cnn2cc(CCN3CCOCC3)c(-c3ccc(F)cc3)nc12` the inhibition was 15.8%.
`Cc1cc(OCc2cc(C(=O)O)oc2C)c2c3c(c(=O)oc2c1)CCCC3` was tested, and the inhibition was 107% (active).
Work on `Cc1ccc(C2=NN(C)c3nc4ccccc4n3C2)cc1` yielded an inhibition of 13.4%.
For `CC(c1nnc(SCC(=O)Nc2sccc2C#N)n1-c1ccc(Cl)cc1)N(C)C` (centres undefined), the inhibition was -0.06%.
Compound `COc1cccc(C(=O)Nc2ccc3nc4n(c(=O)c3c2)CCCCC4)c1` has an inhibition of 0.68%.
For `O=c1[nH]nc(SCCS(=O)(=O)c2ccc(F)cc2)n1-c1ccccc1C(F)(F)F`, the inhibition was 1.24%.
Compound `CC(=O)Nc1ccc(S(=O)(=O)N2CCC(C(=O)N[C@@H](Cc3ccccc3)C(=O)O)CC2)cc1` has an inhibition of 7.63%.
`O=C(O)c1cccc(S(=O)(=O)N2CC=C(c3ccccc3)CC2)c1` was tested, and the inhibition was 0.87%.
In the case of `COCCn1c(SCC(=O)N2CCCCCC2)nc2c(c1=O)SCC2`, the inhibition is reported as -1.33%.
`COc1ccc2c(c1)c(=Cc1ccc(N(C)C)cc1)c1cc(-c3ccccc3)[n+](C)n12` showed an inhibition of -16.1%.
`C[C@H](OC(=O)n1ccnc1)[C@@H]1O[C@@]2(C)CCC[C@@H]1O2` showed an inhibition of -0.83%.
With `Cc1cc(C(=O)OCC(=O)N2C(C)CCCC2C)c2ccccc2n1` (centres undefined) the inhibition was 6.33%.
`COc1ccc(CCN2C(=O)CC(N3CCC(C(N)=O)CC3)C2=O)cc1OC` (centres undefined) showed an inhibition of -1.48%.
